Laboratory results as given in PubChem BioAssay (NCATS).
Records with an inconclusive call do not appear. The source made the active and inactive calls. Unless noted, the call rests on the fitted dose curve; in most records, active means well fitted curve in either direction with a large enough effect (not every such curve was filed as active); inconclusive means small, poorly fitted or top-dose-only effect, or another doubt; inactive means flat fitted curve, though single readings scatter.

Legend:
[1] = molecular target: Lysosomal acid glucosylceramidase (Homo sapiens) (UniProt P04062); experiment: Glucocerebrosidase-p2 (AID 348; in the data active means potency below about 10 µM; further: potency means the concentration at half of the fitted maximal effect); conditions: purified GBA, blue fluorogenic substrate, 40 min
In short: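 Compounds titrated from 0.6 nM upwards against 0.2 nM enzyme in pH 5.9 citric acid/KH2PO4, taurocholate, tween-20; blue fluorogenic substrate 80 uM, 40 min room temperature, stopped and read Ex 365/Em 440 for AC50.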

[2] = AP1 Signaling Pathway (AID 357); conditions: ME-180 AP-1-bla reporter, EGF-induced, beta-lactamase ratio, 5 h; at 7.69 µM (top of the series) unless noted;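 further: ME-180 reporter cells stimulated with EGF at its EC50 level; on the % scale 0 is the no-effect control and ±100 the full control effect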
In short: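 Modulation of EGF-driven AP-1 transcription was assessed with a beta-lactamase reporter in ME-180 cells. Compound and EC50 EGF were co-incubated 5 hours at 37 °C before 2.5-hour CCF4 loading at room temperature and dual-emission reading.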

[3] = molecular target: Cytochrome P450 1A2 (Homo sapiens) (UniProt P05177); experiment: p450-cyp1a2 (AID 410; calls by dose curve; further: potency means the concentration at half of the fitted maximal effect;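 on activity change, negative = inhibition: -100% = full effect of reference inhibitor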); conditions: recombinant CYP1A2, luciferin-ME demethylation, luminescence; series mostly up to 57 µM
In short: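 Luminescent readout of luciferin formed from Luciferin-ME by human CYP1A2; data normalized against complete inhibition by 57 uM furafylline. Enzyme 20nM, substrate 100uM at Km, 100mM KPO4 buffer, 60 min reaction at room temperature.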

[4] = NFAT Signaling Pathway (AID 444); conditions: Jurkat NFAT-bla M1, carbachol, beta-lactamase ratio, 5 h; at 7.69 µM (top of the series) unless noted;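 further: carbachol stimulus at about its EC50 of 1 µM final; on the % scale 0 is the no-effect control and ±100 the full control effect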
In short: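 Jurkat cells carrying an NFAT-driven β-lactamase reporter and co-transfected muscarinic M1 receptor were treated with compound plus carbachol (1 uM final, an EC50 level) for 5 h at 37 °C. CCF4 loading followed for 1 h at RT; 460/530 nm ratio gave %activity.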

[5] = Stat Signaling Pathway (AID 446); conditions: ME-180 SIE beta-lactamase reporter, IL-6 stimulated, 5 h; at 7.69 µM (top of the series) unless noted;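 further: ME-180 cervical cancer cells given 40 pM IL-6 alongside compound; SIE-controlled beta-lactamase reporter measured as 460/530 nm FRET emission ratio; on the % scale 0 is the no-effect control and ±100 the full control effect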
In short: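 Screening format detects activators and inhibitors alike: ME-180 SIE-bla cells stimulated at 40 pM IL-6 for 5 hrs with compound, then dual-emission beta-lactamase read at 405 nm excitation.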

[6] = molecular target: Glucocorticoid receptor (Homo sapiens) (UniProt P04150); experiment: GR-GFP Redistribution (AID 450;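 active means compounds whose dose series gives a full or clear partial fitted curve of increased nuclear translocation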; further: potency means the concentration at half of the fitted maximal effect); conditions: U2OS GR-GFP nuclear translocation, laser cytometry, 2 h
[7] = molecular target: Glucocorticoid receptor (Homo sapiens) (UniProt P04150); experiment: GR-EFC Redistribution (AID 451; calls by dose curve; further: potency means the concentration at half of the fitted maximal effect); conditions: CHO-K1 GR-EFC translocation, beta-gal luminescence, 2 h
In short: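 CHO-K1 cells stably expressing nuclear-localized β-gal enzyme acceptor and GR fused C-terminally to the enzyme donor fragment; ligand-driven nuclear translocation restores β-gal by complementation. Compounds titrated up to 46 uM final, 2 h at 37 °C; luminescence read.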

[8] = molecular target: Mitogen-activated protein kinase 10 (Mus musculus) (UniProt Q61831); experiment: JNK3 AlphaScreen Assay (AID 530); conditions: JNK3 lysate, c-Jun phosphorylation; series mostly up to 57.1 µM;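 further: kinase came from lysate of stimulated human HepG2 cells; signal reports phosphorylation of biotinylated GST-cJun 1-79 at Ser73 with 10 µM ATP; on the % scale 0 is the no-effect control and ±100 the full control effect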
In short: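 Inhibitors reduce antibody binding to phosphorylated biotin-cJun, lowering AlphaScreen luminescence. Lysates from HepG2 cells pre-activated by IL-1beta plus TNF-alpha supplied JNK3; compounds were titrated.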

[9] = molecular target: 3',5'-cyclic-AMP phosphodiesterase 4B (Homo sapiens) (UniProt Q07343); experiment: qHTS Assay for Inhibitors of PDE-IV (AID 607; active means well fitted activation curve with a large enough effect in the main read-out, with a control signal flat, not every such curve was filed as active; further: % of control where 0% means no effect); conditions: HEK293 ACTOne CNG channel cells, membrane potential fluorescence; series mostly up to 22.9 µM
In short: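 The readout is membrane depolarisation from a cAMP-sensing CNG channel, detected with a potential dye at ex 535/em 590. Cells were HEK293-derived (endogenous PDE-IV) at 1000 cells/well, titrated up to 22.9 uM final.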

[10] = molecular target: Cytochrome P450 3A4 (Homo sapiens) (UniProt P08684); experiment: qHTS Assay for Activators of Cytochrome P450 3A4 (AID 885; active means well fitted curve in the direction sought with a large enough effect; an effect the other way counts as inactive or inconclusive; further: nearly all actives have a fitted effect of over 65% in size); conditions: recombinant CYP3A4, Luciferin-PPXE luminescence, 60 min; series mostly up to 57.1 µM
In short: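 Steps: enzyme/substrate mix dispensed; compound added, 10 min RT; NADPH regeneration solution added, 60 min RT; luciferin detection buffer stops reaction; 20 min later luminescence measured.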

[11] = Confirmation and Secondary Assay for Modulators of Hemoglobin Beta Chain Splicing at IVS2 654 locus (AID 910; active means well fitted curve in the direction sought with a large enough effect; an effect the other way counts as inactive or inconclusive;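 further: per-well total GFP intensity by laser scanning cytometry after 2-day treatment; % of control where 0% means no effect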); conditions: HeLa EGFP-654 splicing reporter, GFP fluorescence, 48 h; series mostly up to 38.3 µM
In short: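 HeLa cells stably carrying EGFP interrupted by mutant beta-globin IVS2-654 intron (CMV-driven) were treated with compound for 2 days at 37C; corrected splicing was scored as total peak GFP intensity per well (488 nm excitation, 500-520 nm emission).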

[12] = Confirmation and Secondary Assay for Modulators of Hemoglobin Beta Chain Splicing at IVS2 705 locus (AID 930; active means well fitted curve in the direction sought with a large enough effect; an effect the other way counts as inactive or inconclusive;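 further: HeLa cells stably expressing the EGFP-705 splicing reporter; GFP fluorescence per well restored by corrected splicing of the IVS2-705 intron in EGFP; % of control where 0% means no effect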); conditions: HeLa EGFP-705 splicing reporter, GFP fluorescence, 48 h; series mostly up to 38.3 µM
In short: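 Fluorescence gain (488 nm laser, 500-520 nm PMT) reflects restored correct splicing of a mutant IVS2-705 intron inside EGFP in stably transfected HeLa cells after 2-day compound treatment.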

[13] = qHTS Assay for Lipid Storage Modulators (AID 1519; calls by dose curve); conditions: Drosophila S3 cells, BODIPY lipid droplet/cell ratio, laser cytometry, cells loaded with oleic acid; for activity change, negative = inhibition: at 57.5 µM (top of the series)
In short: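 Cells seeded at 5,000 per well were treated with compounds over a concentration series and loaded with oleic acid (400 uM, as added). Lipid droplet fluorescence (488 nm excitation, 500-530 nm channel) was read by laser-scanning cytometry and normalized to 20 uM Triacsin C.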

[14] = molecular target: Ubiquitin carboxyl-terminal hydrolase 1 (Homo sapiens) (UniProt O94782); experiment: Inhibitors of USP1/UAF1: Pilot qHTS (AID 504865; active means well fitted curve in the direction sought with a large enough effect; an effect the other way counts as inactive or inconclusive; further: nearly all actives have a fitted effect of over 35% in size; further: potency means the concentration at half of the fitted maximal effect); conditions: purified USP1/UAF1, Ub-rhodamine cleavage fluorescence; series mostly up to 54.9 µM
In short: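 USP1/UAF1 complex (1nM) preincubated with compound 15 min at room temperature, then Ub-Rho substrate (150nM final) added. Fluorescence read kinetically at 480/540 nm, 6 reads every 60 seconds. Buffer: 50mM HEPES pH 7.8, 0.5mM EDTA, 0.1 mg/ml BSA, 1mM TCEP, 0.01% Tween-20.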

[15] = molecular target: Cytochrome P450 3A4 (Homo sapiens) (UniProt P08684); experiment: qHTS Assay for Inhibitors and Substrates of Cytochrome P450 3A4 (AID 884; active means well fitted curve in the direction sought with a large enough effect; an effect the other way counts as inactive or inconclusive; further: potency means the concentration at half of the fitted maximal effect; nearly all actives have a fitted effect of over 50% in size); conditions: recombinant CYP3A4, Luciferin-PPXE luminescence; series mostly up to 57.1 µM
In short: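 20 nM human CYP3A4 with 25 uM Luciferin-PPXE (at KM) in 200 mM KPO4, preincubated 10 min with compound; NADPH regeneration started a 60 min RT reaction. Luciferin detected by luminescence, normalized to 57 uM ketoconazole as full inhibition.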

[16] = measured here: cell count channel max response
[17] = measured here: lipid channel max response

Chain of Cytochrome P450 3A4 (Homo sapiens) (P08684 whole entry, looked up): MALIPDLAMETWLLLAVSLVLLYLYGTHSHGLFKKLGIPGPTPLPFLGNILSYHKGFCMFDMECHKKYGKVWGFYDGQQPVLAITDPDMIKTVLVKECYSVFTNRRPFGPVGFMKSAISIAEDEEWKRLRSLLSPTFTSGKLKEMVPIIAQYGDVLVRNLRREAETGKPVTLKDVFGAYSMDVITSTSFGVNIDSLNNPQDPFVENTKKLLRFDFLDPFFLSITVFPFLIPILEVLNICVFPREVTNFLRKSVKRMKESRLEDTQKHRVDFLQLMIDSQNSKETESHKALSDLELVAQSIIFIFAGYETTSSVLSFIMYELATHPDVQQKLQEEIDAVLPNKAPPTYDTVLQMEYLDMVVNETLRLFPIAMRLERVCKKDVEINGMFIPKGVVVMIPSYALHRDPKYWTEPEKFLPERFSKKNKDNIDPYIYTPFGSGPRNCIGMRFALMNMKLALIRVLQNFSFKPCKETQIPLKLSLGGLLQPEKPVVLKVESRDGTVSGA
Chain of Ubiquitin carboxyl-terminal hydrolase 1 (Homo sapiens) (O94782 whole entry, looked up): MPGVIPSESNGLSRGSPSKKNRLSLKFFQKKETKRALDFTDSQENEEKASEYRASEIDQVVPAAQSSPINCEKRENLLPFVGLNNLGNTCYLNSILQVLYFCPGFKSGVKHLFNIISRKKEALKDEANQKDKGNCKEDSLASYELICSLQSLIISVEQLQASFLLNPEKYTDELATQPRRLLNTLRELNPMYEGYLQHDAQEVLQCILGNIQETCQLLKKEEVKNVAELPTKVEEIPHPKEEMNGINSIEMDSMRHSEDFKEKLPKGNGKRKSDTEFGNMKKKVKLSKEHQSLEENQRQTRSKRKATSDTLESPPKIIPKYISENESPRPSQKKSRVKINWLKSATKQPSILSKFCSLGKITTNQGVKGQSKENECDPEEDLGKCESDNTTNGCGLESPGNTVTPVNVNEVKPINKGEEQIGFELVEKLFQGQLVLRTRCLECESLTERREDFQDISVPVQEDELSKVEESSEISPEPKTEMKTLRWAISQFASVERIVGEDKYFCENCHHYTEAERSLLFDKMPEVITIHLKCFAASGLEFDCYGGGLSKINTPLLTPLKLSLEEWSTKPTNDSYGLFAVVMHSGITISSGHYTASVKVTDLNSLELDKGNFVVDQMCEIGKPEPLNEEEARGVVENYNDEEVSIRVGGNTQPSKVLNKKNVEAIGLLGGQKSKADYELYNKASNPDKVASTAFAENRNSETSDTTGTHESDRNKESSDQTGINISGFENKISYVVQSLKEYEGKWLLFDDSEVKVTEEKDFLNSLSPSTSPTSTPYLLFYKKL
Chain of 3',5'-cyclic-AMP phosphodiesterase 4B (Homo sapiens) (Q07343 whole entry, looked up): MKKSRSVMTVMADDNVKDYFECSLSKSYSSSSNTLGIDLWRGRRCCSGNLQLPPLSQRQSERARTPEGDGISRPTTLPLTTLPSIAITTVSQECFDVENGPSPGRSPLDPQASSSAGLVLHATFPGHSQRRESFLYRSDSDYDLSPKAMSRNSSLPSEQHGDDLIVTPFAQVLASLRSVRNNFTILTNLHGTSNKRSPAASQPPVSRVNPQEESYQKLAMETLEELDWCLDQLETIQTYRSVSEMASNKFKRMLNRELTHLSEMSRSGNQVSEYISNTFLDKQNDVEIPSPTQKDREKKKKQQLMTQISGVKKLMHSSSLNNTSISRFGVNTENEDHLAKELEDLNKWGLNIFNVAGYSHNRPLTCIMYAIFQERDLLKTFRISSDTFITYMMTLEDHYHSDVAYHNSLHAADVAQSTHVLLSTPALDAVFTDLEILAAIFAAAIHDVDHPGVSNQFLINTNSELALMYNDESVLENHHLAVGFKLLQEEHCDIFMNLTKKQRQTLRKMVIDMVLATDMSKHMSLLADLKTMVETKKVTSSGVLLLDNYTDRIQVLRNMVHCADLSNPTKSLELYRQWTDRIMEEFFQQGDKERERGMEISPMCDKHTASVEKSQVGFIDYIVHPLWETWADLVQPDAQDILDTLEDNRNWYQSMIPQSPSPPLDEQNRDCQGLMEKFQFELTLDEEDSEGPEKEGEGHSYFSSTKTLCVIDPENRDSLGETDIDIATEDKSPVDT
Chain of Glucocorticoid receptor (Homo sapiens) (P04150 whole entry, looked up, the tested form may be a part): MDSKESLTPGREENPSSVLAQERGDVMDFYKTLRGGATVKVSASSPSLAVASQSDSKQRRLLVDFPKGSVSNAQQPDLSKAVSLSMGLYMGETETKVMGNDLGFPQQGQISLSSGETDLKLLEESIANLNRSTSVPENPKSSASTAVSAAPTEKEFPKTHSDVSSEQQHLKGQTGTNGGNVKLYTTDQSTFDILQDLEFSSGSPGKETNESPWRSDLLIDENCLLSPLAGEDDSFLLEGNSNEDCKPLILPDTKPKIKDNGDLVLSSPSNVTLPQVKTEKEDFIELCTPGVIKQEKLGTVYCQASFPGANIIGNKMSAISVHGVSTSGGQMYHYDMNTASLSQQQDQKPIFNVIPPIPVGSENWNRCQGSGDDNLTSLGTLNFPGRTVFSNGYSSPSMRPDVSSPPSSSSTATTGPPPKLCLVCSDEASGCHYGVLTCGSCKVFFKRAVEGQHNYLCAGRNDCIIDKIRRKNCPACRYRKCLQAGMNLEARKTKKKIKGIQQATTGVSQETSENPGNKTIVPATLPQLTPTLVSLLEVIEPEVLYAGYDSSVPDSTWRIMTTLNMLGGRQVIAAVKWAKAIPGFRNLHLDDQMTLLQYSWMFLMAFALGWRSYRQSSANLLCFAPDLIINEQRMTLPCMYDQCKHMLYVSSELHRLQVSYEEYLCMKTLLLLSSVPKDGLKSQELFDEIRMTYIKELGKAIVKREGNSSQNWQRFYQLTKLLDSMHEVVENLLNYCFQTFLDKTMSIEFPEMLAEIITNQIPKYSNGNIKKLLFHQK
Chain of Lysosomal acid glucosylceramidase (Homo sapiens) (P04062 whole entry, looked up): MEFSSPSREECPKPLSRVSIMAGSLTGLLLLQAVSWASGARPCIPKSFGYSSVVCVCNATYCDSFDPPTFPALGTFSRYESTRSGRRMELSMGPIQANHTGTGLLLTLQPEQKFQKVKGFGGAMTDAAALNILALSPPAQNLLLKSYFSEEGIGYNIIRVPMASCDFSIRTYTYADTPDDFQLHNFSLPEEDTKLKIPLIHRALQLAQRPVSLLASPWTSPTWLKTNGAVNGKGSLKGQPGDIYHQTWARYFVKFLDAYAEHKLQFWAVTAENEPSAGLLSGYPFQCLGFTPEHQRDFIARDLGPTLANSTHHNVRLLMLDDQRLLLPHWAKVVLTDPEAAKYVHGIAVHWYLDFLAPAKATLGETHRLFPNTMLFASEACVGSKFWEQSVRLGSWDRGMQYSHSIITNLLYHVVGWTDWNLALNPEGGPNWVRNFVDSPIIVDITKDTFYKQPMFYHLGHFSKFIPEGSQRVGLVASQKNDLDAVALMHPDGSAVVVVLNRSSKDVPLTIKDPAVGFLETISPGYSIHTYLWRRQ
Chain of Cytochrome P450 1A2 (Homo sapiens) (P05177 whole entry, looked up): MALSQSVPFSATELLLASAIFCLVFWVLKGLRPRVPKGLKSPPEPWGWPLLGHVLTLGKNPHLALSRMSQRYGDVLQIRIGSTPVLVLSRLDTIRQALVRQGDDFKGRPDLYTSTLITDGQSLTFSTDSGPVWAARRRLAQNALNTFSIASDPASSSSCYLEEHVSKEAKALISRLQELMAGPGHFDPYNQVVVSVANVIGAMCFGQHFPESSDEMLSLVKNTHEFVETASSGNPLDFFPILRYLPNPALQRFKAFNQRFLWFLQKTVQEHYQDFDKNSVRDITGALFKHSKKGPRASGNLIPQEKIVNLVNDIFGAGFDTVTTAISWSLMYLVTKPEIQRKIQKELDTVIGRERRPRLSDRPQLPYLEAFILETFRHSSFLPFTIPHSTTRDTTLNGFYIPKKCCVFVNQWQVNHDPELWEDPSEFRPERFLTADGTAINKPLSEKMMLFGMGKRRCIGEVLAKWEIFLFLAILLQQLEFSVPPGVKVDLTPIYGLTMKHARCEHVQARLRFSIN

CNc1nc(-c2ccccc2OC)nc2ccccc12
active: Potency [3] 0.398 µM
-10.6%: max response [13, 16]
inactive: Potency [1] > 11.4 µM | activity change, negative = inhibition [2] 7.61% | activity change, negative = inhibition [4] -10.4% | activity, negative = inhibition [5] 17.7% | Potency [6] > 46 µM | Potency [7] > 46 µM | Potency [8] | Potency [9] | Potency [10] | Potency [11] | outcome [12] | activity change, negative = inhibition [13] 2.04% | Potency [14]
-7.86%: max response [13, 17]

COc1ccc2[nH]cc(CCNc3ncnc4ccc(-c5ccccc5CN(C)C)cc34)c2c1
active: Potency [3] 31.6 µM | Potency [15] 1.58 µM
inactive: Potency [1] > 11.4 µM | activity change, negative = inhibition [2] -1.42% | activity change, negative = inhibition [4] -18.9% | activity, negative = inhibition [5] 0.00328% | Potency [6] > 46 µM | Potency [7] > 46 µM | Potency [8] | Potency [9] | Potency [10] | Potency [11] | activity change, negative = inhibition [13] 7.35% | Potency [14]
5.15%: max response [13, 17]
-2.58%: max response [13, 16]

CN(C)c1ccc(-c2cc(NCc3cccnc3)ncn2)cc1
14.7%: max response [13, 16]
inactive: Potency [1] > 11.4 µM | activity change, negative = inhibition [2] -9.72% | activity change, negative = inhibition [4] 5.75% | activity, negative = inhibition [5] 0.912% | Potency [6] > 46 µM | Potency [7] > 46 µM | Potency [8] | Potency [9] | Potency [10] | Potency [11] | outcome [12] | activity change, negative = inhibition [13] 7.63% | Potency [14]
22.6%: max response [13, 17]
active: Potency [3] 0.398 µM | Potency [15] 3.16 µM

CN(C)C(=O)c1ccc(-c2nc(N(C)C)c3ccccc3n2)cc1
active: Potency [3] 10 µM
13.9%: max response [13, 17]
8.15%: max response [13, 16]
inactive: Potency [1] > 11.4 µM | activity change, negative = inhibition [2] -11.7% | activity change, negative = inhibition [4] 16.5% | activity, negative = inhibition [5] 2.64% | Potency [6] > 46 µM | Potency [7] > 46 µM | Potency [8] | Potency [9] | Potency [10] | Potency [11] | outcome [12] | activity change, negative = inhibition [13] 8.51% | Potency [14]

COc1ccc2[nH]cc(CCNc3nc(-c4ccoc4)nc4ccccc34)c2c1
inactive: activity change, negative = inhibition [2] -4.09% | activity, negative = inhibition [5] -9.95% | Potency [6] > 46 µM | Potency [7] > 46 µM | Potency [8] | Potency [10] | Potency [11] | outcome [12] | activity change, negative = inhibition [13] 9.94%
active: Potency [1] 8.61 µM | Potency [3] 0.398 µM | Potency [15] 3.16 µM
6.9%: max response [13, 16]
18.2%: max response [13, 17]

COc1ccc(Oc2ncc3nc(-c4cc(F)cc(F)c4)c(=O)n(C)c3n2)cc1
13.4%: max response [13, 16]
inactive: Potency [1] > 11.4 µM | activity change, negative = inhibition [2] 18.9% | activity change, negative = inhibition [4] -15.3% | Potency [6] > 9.22 µM | Potency [7] > 46 µM | Potency [8] | Potency [10] | activity change, negative = inhibition [13] -5.54%
active: Potency [3] 3.16 µM | Potency [15] 5.01 µM
-2.06%: max response [13, 17]

Cc1noc(C)c1C(=O)N1CCC[C@@]2(CCN(Cc3cc(C(F)(F)F)cc(C(F)(F)F)c3)C2)C1
inactive: Potency [1] > 11.4 µM | activity change, negative = inhibition [2] 1.15% | Potency [3] | activity change, negative = inhibition [4] 14.8% | activity, negative = inhibition [5] 1.36% | Potency [7] > 46 µM | Potency [8] | Potency [9] | Potency [10] | activity change, negative = inhibition [13] 4.37%
19.6%: max response [13, 17]
12.5%: max response [13, 16]

CN1CCN(c2ncc3ncc(=O)n(Cc4cccs4)c3n2)CC1
active: Potency [3] 3.98 µM
inactive: Potency [1] > 11.4 µM | activity change, negative = inhibition [2] -18.1% | activity, negative = inhibition [5] -10.9% | Potency [6] > 9.22 µM | Potency [7] > 46 µM | Potency [8] | Potency [9] | Potency [10] | activity change, negative = inhibition [13] 4.27%
26.8%: max response [13, 16]
33.1%: max response [13, 17]

Cc1ccccc1-c1cncnc1NCCN1CCOCC1
3.28%: max response [13, 17]
inactive: Potency [1] > 11.4 µM | activity change, negative = inhibition [2] 24.4% | activity, negative = inhibition [5] 7.48% | Potency [6] > 46 µM | Potency [7] > 46 µM | Potency [8] | Potency [9] | Potency [10] | Potency [11] | outcome [12] | activity change, negative = inhibition [13] 4.31% | Potency [14]
active: Potency [3] 15.8 µM | Potency [15] 1.58 µM
0.273%: max response [13, 16]

COc1ccccc1-c1nccc(NCc2cccc(C)c2)n1
inactive: Potency [1] > 11.4 µM | activity change, negative = inhibition [2] -2.08% | activity change, negative = inhibition [4] -5.48% | Potency [7] > 46 µM | Potency [8] | Potency [10] | Potency [11] | outcome [12] | activity change, negative = inhibition [13] -4.4%
active: Potency [3] 0.631 µM | Potency [15] 6.31 µM | Potency [14] 22.4 µM
-23.8%: max response [13, 17]
-19.8%: max response [13, 16]

O=c1cnc2cnc(N3CCOCC3)nc2n1C[C@H]1CCCO1
13.3%: max response [13, 16]
22.5%: max response [13, 17]
active: Potency [3] 10 µM
inactive: Potency [1] > 11.4 µM | activity change, negative = inhibition [2] 2.78% | activity, negative = inhibition [5] -3.88% | Potency [6] > 9.22 µM | Potency [7] > 46 µM | Potency [8] | Potency [9] | Potency [10] | activity change, negative = inhibition [13] 5.43%
